Source: PubChem BioAssay
CHRM4 agonist – human M4 muscarinic receptor agonists, primary screen, CHO-K1 cells, Fluo-8 calcium fluorescence. CHO-K1 hM4/Gqi5; vehicle 0%, full acetylcholine response 100%. 360,000 compounds, 0.14% hits. activation, % at 3 µM. AID 624127, 2012;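 active = activation above the run mean over all test wells plus 3 SD, cut at about 32% in these data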;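 note: peak over basal fluorescence ratio per well then scaled between controls; 0% = DMSO wells and 100% = acetylcholine at EC100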
M4 antag – human M4 muscarinic receptor antagonists, primary screen, CHO cells, Fluo-8 calcium fluorescence | CHO-hM4 cells, ACh EC80 | inhibition, % at 3 µM | 360,000 compounds, 0.73% hits | AID 624125, 2012;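 active = inhibition above its plate's cutoff, the mean inhibition of sample wells plus 3 SD, cut at about 27% in these data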;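 note: 0% = acetylcholine EC80 with DMSO and 100% = DMSO without agonist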
M1 ag parental – counter-screen for M1 agonists: effect in parental CHO-K1 cells; activation, % at 3 µM; Fluo-8 calcium fluorescence; scaled to maximal ATP response, vehicle zero; 360,000 compounds, 0.48% hits; AID 602248, 2012; in the data active = activation above about 15%;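 note: untransfected CHO-K1 host cells lacking M1 receptor as counterscreen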
CHO-K1 Ca antag – counter-screen for M1 antagonists: effect in parental CHO-K1 cells. ATP-induced calcium, Fluo-8 fluorescence. inhibition, % at 3 µM. 360,000 compounds, 0.6% hits. AID 602250;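 active = inhibition above a per-plate cutoff, the plate's mean sample inhibition plus 3 SD, cut at about 24% in these data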;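 note: 0% = DMSO plus EC80 ATP and 100% = DMSO alone without ATP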
M4 PAM – human M4 muscarinic receptor positive allosteric modulators, primary screen, CHO-K1 cells, Fluo-8 calcium fluorescence; CHO-K1 hM4/Gqi5, ACh EC20; 0% = ACh EC20, 100% = maximal ACh; activation, % at 3 µM; 360,000 compounds, 0.4% hits; AID 624126, 2012;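 active = activation above its plate's cutoff, the mean activation of sample wells plus 3 SD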
CHO-K1 Ca PAM – nonselective calcium activators in parental CHO-K1 cells, primary screen, counter-screen for M1 PAM project, cell-based, Fluo-8 calcium fluorescence, full deck, 1536-well; ATP EC20; 0% at ATP EC20, 100% at ATP max; activation, % at 3 µM; 360,000 compounds, 0.02% hits; AID 602247, 2012;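 active = activation above the run cutoff, the mean activation of all test compounds plus 3 SD, cut at about 40% in these data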;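 note: peak over basal fluorescence ratio in a 140 s read after ATP addition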
Numbers without * were called inactive. Hits are enriched below; roughly 2% of the tested compounds scored in any of these assays.

SMILES	CHRM4 agonist	M4 antag	M1 ag parental	CHO-K1 Ca antag	M4 PAM	CHO-K1 Ca PAM
O=c1c2cc(NC(=S)NCCCN3CCC(Cc4ccccc4)CC3)ccc2nc2n1CCCCC2	20	44*	10	-6	-29	11
Cc1ccc(S(=O)(=O)c2nnn3c2nc(NC2CCN(Cc4ccccc4)CC2)c2ccccc23)cc1C	3	43*	0	8	-12	-1
Cc1cccc(N2CCN(C(=O)c3cccc(NC4=NC5CS(=O)(=O)CC5S4)c3)CC2)c1C (stereo not drawn)	0	-12	0	-8	1	3
COc1ccccc1-n1c(SCC(=O)Nc2cccc(C(=O)O)c2)nnc1-c1ccccc1C	0	6	0	-7	-1	-13
O=C(Nc1ccc(N2CCCCC2)c(C(=O)O)c1)c1ccco1	1	-4	0	4	2	6
O=C(NCc1ccc2c(c1)OCO2)C1CCCN(S(=O)(=O)c2cccnc2)C1 (stereo not drawn)	2	-15	0	48*	4	-9
Cc1ccc(C(=O)NCC(=O)OCC(=O)c2ccc(Cl)s2)cc1	-1	-4	0	-5	4	14
O=C(Nc1cccc(NC(=O)c2ccccc2Cl)c1)c1ccc(F)cc1	13	11	4	25*	-14	-30
C[n+]1ccccc1/C=C/c1ccc(F)c(F)c1	1	10	1	-12	-6	25
COCCCN1CCN(C2Cc3ccccc3Sc3ccc(Cl)cc32)CC1 (stereo not drawn)	15	6	8	0	-33	21
Cc1onc(-c2ccccc2)c1C(=O)NNC(=S)NC(=O)c1ccc(Cl)cc1Cl	113*	3	26*	1	-13	-12
O=S(=O)(Nc1cccnc1)c1ccccc1	2	-5	0	-6	11	8
CCOC(=O)c1[nH]ncc1CN1CCCC(C(=O)c2cccc(OC(C)C)c2)C1 (stereo not drawn)	0	9	0	10	-4	-9
C=CCC[C@@H](Cc1ccc(F)cc1)C(=O)OC[C@H](Cc1c[nH]c2ccccc12)NC(=O)[C@@H](CC=C)CC(=O)NCCO	22	24	18*	8	-6	2
COCCn1c(SCc2cnc(-c3ccccc3)s2)nnc1-c1ccncc1	5	-1	1	-6	6	-2
COC(=O)[C@H](C)NC(=O)NC(C)CCc1ccccc1 (stereo partly drawn)	2	-1	0	-15	20*	16
C=C1C(=O)[C@]23C[C@H]1CCC2[C@@]1(C)C(C[C@@H]3O)[C@](C)(C(=O)OC)CC[C@@H]1OC(C)=O (stereo partly drawn)	16	58*	6	29*	-15	0
Cc1ccc(-c2cn(CCN)c(-c3ccncc3)n2)cc1	0	-10	0	-6	9	14
Cc1c(CCOC(=O)c2cc([N+](=O)[O-])cc([N+](=O)[O-])c2)sc[n+]1CC(=O)c1ccc(Br)cc1	0	29*	0	-7	-17	17
CC(=O)OC1CC(C)(C)N(OC(=O)CCCN2C(=O)c3ccccc3C2=O)C(C)(C)C1	4	9	1	3	-1	-3
C/C(=N\NC(=O)Cn1c(-c2ccccn2)nc2ccccc21)c1cccc(O)c1	8	-9	2	20	-8	-13
Nc1ccc(C(=O)OCc2nc3ccccc3s2)cc1	2	-4	1	-12	9	-3
O=[N+]([O-])c1ccc(-c2nc(Nc3cccc(O)c3)c3ccccc3n2)cc1	16	4	20*	21	2	-6
c1ccc(Oc2cc(-n3cncn3)ncn2)cc1	1	6	2	-11	7	28
COc1ccc(N/N=C(\C#N)C(=N)SCc2ccccc2)cc1	18	0	18*	-14	-4	8
COc1ccc(CN(CCC(c2ccc(F)cc2)C2CCOC(C)(C)C2)C(=O)c2ccco2)cc1 (stereo not drawn)	7	30*	5	2	-22	5
O=C(c1ccc(F)cc1)N(NC(=O)C(O)(c1ccccc1)c1ccccc1)c1ccccc1	3	-3	2	-12	-4	-3
